# Data reported in the supplement of paper PMC3334620.
# Whole data set: some 33,000 sequences, median “E-score (-0.5 to 0.5)” near -0.017, cut for the highest 2% near 0.3. The sample holds the highest values, similar sequences and a random draw of the others, so the mix is not that of the screen.
# Molecular target: T1, Sut1 (UniProt P53032)
# T1 sequence: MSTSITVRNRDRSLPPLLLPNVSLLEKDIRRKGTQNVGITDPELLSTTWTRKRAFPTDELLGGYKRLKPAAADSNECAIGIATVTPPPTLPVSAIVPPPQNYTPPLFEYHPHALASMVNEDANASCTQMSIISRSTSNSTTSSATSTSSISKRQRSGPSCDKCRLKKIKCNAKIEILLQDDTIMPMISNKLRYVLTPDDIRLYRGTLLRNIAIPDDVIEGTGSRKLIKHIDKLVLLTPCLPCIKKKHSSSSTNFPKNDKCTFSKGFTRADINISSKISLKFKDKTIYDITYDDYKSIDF
# Assay: PBM E-score (8-mer binding enrichment) (E-score (-0.5 to 0.5)); higher = stronger / more preferred TF binding
# Conditions: protein concentration: 200 nM; construct: GST-full length
# Experimental: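 Universal 'all 10-mer' protein binding microarrays (Agilent AMADID 015681) probed with GST-tagged S. cerevisiae TFs (full-length or DBD) made by in vitro transcription/translation (PURExpress), about 100-200 nM. Bound TF was detected with fluorescent anti-GST. Each ungapped 8-mer (which stands for itself and its reverse complement) is scored by the PBM enrichment score (E-score), a modified Wilcoxon-Mann-Whitney statistic from -0.5 to +0.5, computed with the Universal PBM Analysis Suite. Scale: above 0.35 generally sequence-specific binding.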
row,Sequence,PBM E-score
1,CAAACGGA,0.302
2,GATTCCGA,0.337
3,AACAGAAT,0.0169
4,ACCTTGCT,-0.0591
5,ACGAGTGA,-0.115
6,TCCCCGGA,0.364
7,ATCGGAGA,0.416
8,ACATCGCC,-0.112
9,AGGATACT,-0.0531
10,CGAGTTCA,-0.149
11,TATACGAA,0.194
12,ATTAACAC,0.302
13,ACTCCGGC,0.489
14,GAACCGGA,0.32
15,AAGCCCTC,-0.213
16,CTTAAAGA,0.111
17,TAATCGAA,0.0525
18,CTCCAAAG,0.0263
19,GAATATTA,0.255
20,ACACCGGC,0.0168
21,CTATAACA,0.0773
22,CGGATAAC,0.264
23,AGCAAATC,0.142
24,GTTTGGCA,-0.0612
25,ATCCTCAT,-0.0846

row,Sequence,PBM E-score
1,ACAGTCCC,-0.2
2,TAGCCCCA,-0.121
3,TGGATAAA,0.263
4,CGGAATAC,0.325
5,AATGTCCG,0.447
6,CACTCGGA,0.266
7,AGTAGTGC,-0.185
8,GGCTCCCA,-0.12
9,AAAGGGTA,-0.054
10,ACCGTTAG,0.00367
11,AGTCCGAT,0.486
12,GTATATAC,0.316
13,ACGGTCGA,-0.135
14,CAACGGGA,0.0235
15,AACTCTGT,-0.0734
16,ACTGGACT,-0.107
17,GTAGGCAC,-0.102
18,ACCCGGGC,-0.0147
19,CATGTCCC,-0.1
20,CCAACCCG,-0.172
21,CATGTCCG,0.382
22,CCCTGCTC,-0.0773
23,ATCGGATC,-0.00393
24,CCGAGAAA,0.339
25,CACCGAAC,-0.0118

row,Sequence,PBM E-score
1,CCGCACGC,-0.237
2,ATACGGAA,0.348
3,CCACGGAC,0.202
4,CCATATAG,-0.0893
5,AGGAGCGA,-0.00713
6,ACACTTCA,0.0715
7,CACTAACG,-0.17
8,AGACTCTG,-0.137
9,CGACATCA,0.143
10,AACTTATA,0.31
11,TGCCTACA,-0.15
12,ATGCCCCC,-0.387
13,CAGACGAC,-0.213
14,CAAGGAGA,0.0606
15,AGCCACTG,-0.0195
16,GTTATTTA,0.257
17,CGGGTTGA,-0.223
18,AGCGGACA,0.107
19,ATATACTC,0.197
20,CCCGGGAA,-0.03
21,ATCTCCGG,0.478
22,AAAAAAAA,0.228
23,GGACTTGA,0.339
24,GTCCCGGA,0.348
25,ATCATACA,0.314

row,Sequence,PBM E-score
1,ACGGAGAC,0.232
2,GTCAAGAA,0.108
3,CGGAGCCG,0.338
4,AGGACTGC,-0.334
5,CAAGCAAC,-0.124
6,CGTCCGCC,-0.124
7,TCCGAGAA,0.407
8,ACCGTAGA,0.0336
9,TATACTGA,0.292
10,GCAACTCA,0.0595
11,CCCTCGAC,-0.327
12,CAACCTAC,0.0861
13,ATTCGGAA,0.262
14,GATGTATA,0.0593
15,ACGGAAAA,0.243
16,ATGCCATC,0.0993
17,GCGGAGTA,0.458
18,AACTCGAA,-0.0516
19,CAACGGAC,0.291
20,AACTGTCG,0.00476
21,GTTTAACA,-0.00835
22,AAAACAAG,0.0776
23,GAGTCGGA,0.324
24,GCTCATGA,-0.172
25,ATGTGGGG,-0.203

row,Sequence,PBM E-score
1,CACAGCAC,-0.205
2,CGGGAGAG,-0.0788
3,AAAAACAA,0.316
4,GTATAAAA,0.317
5,GTATACTA,-0.155
6,CATACTCA,-0.0521
7,AGCCTACT,-0.134
8,TCTGATAA,-0.0508
9,CATAAGGA,-0.134
10,GCAGGTAC,-0.132
11,CAGCCTAC,-0.0545
12,AGGGGCCG,-0.272
13,CGCTGTAA,0.00093
14,AGATCATA,0.155
15,CGGAGTGA,0.451
16,ACTCTCCG,0.27
17,AATACAAG,0.123
18,CAAAGTTG,-0.0132
19,ACGCTGTA,-0.0391
20,CTAGTTGC,-0.0129
21,AAGGTCCA,-0.135
22,TCCGGAGA,0.409
23,AGCCGGCG,-0.0364
24,ATACTGGA,0.122
25,CTATTTAA,0.188

row,Sequence,PBM E-score
1,GACATCGC,-0.0981
2,TAACCGCA,0.0567
3,CACAGTAC,-0.0582
4,GACCGGCA,-0.308
5,GGGAAATA,0.0403
6,TACCGGTA,0.0972
7,GACGGTCA,-0.253
8,ATGTCCGA,0.45
9,CCCGGAGC,0.406
10,AACCGGTC,0.0286
11,AATCTGGT,0.047
12,AACATGGG,-0.00269
13,CTACGGAA,0.0897
14,CATGCGTA,-0.0829
15,GCATTATA,0.118
16,AACCGGAT,0.222
17,AATTCCGC,0.192
18,CAATATAG,0.1
19,GAGTTATA,0.2
20,GTCCGGGA,0.413
21,GAGTTAAA,0.13
22,AAAACTAG,0.0495
23,ACTCGGAA,0.323
24,CGGGCCCA,-0.109
25,CAGCTCCG,0.461

row,Sequence,PBM E-score
1,GGGACTGA,-0.185
2,GGAGTAAC,0.258
3,ATATAACC,0.0866
4,GATAAACA,0.203
5,GGTCCAAA,-0.168
6,CTGCCAAA,-0.0297
7,TCATTAAA,0.315
8,AAGAGATC,-0.168
9,GCGGACCA,0.175
10,CGAGTCCG,0.426
11,TACAATGA,0.153
12,GACTTATC,-0.0236
13,CCTGGTCA,-0.307
14,AACGGACC,0.191
15,AGTCCGCG,0.435
16,CTTTAAAC,0.105
17,GCTCCCAC,-0.109
18,ATAAAAAT,0.252
19,CTAACTAG,0.302
20,TCCATGAA,0.131
21,ACTTCCGA,0.245
22,GTCCCCGA,0.066
